Test [1] in a line: qHTS assay for small molecules that induce genotoxicity in human embryonic kidney cells expressing luciferase-tagged ATAD5 (AID 651632). Also: nearly all actives have a fitted effect of over 15% in size. In short, it runs like this:
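ATAD5-luc HEK293T, 2,000 cells/well; cpd or DMSO pin-transferred; 16 hr, 37C/5% CO2; Amplite 30 min RT; luminescence.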

A short description of test [2]: qHTS assay for small molecule agonists of the p53 signaling pathway - cell viability (AID 651633; calls by dose curve;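 also: p53RE-bla HCT reporter cells with a stable beta-lactamase p53 reporter; series mostly up to about 83 µM; nearly all actives have a fitted effect of over 30% in size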). The essentials:
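p53RE-bla cells were treated with compound for 16 hours at 37 C. Cytotoxicity was then measured as CellTiter-Glo luminescence after 30 min at room temperature.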

Test [3] in a line: qHTS assay for small molecule disruptors of the mitochondrial membrane potential - cell viability (AID 720634; calls by dose curve;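 also: human HepG2 liver cancer cells; series mostly up to about 83 µM; nearly all actives have a fitted effect of over 20% in size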). The essentials:
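Cells: HepG2, 2,000/well, attached overnight. Compound 1 hr, 37 C/5% CO2. +m-MPI dye, +CellTiter-Glo 30 min RT. Readout: luminescence (ATP).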

A short description of test [4]: qHTS assay to test for compound auto fluorescence at 535 nm (green) in HepG2 cells (AID 720675). (In general: In qHTS, concentration-response curves come from the screen itself.)
Test [5] can be described thus: qHTS assay to test for compound auto fluorescence at 460 nm (blue) in HEK293 cells (AID 720678). In short, it runs like this:
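Cells were seeded and left to adhere for 4-5 hr at 37C. Compounds were then pin-transferred. After an overnight incubation at 37C under 5% CO2, intrinsic fluorescence at 405/460 nm was measured and referenced to triamterene.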

Test [6] in a line: qHTS assay to test for compound auto fluorescence at 590 nm (red) in HEK293 cells (AID 720679). In short, it runs like this:
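Each well held 2,000 HEK293 cells in medium containing 10% dialyzed FBS. Following 4-5 hr attachment at 37C, 23 nL test compound or DMSO was added; plates sat overnight, and red fluorescence (540/590nm) was recorded.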

A short description of test [7]: qHTS assay to test for compound auto fluorescence at 460 nm (blue) in HEK293 cell free culture (AID 720681). In short, it runs like this:
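Compounds were added to cell-free DMEM with 10% FBS and fluorescence read directly. The blue channel used 405 nm excitation and 460 nm emission, with triamterene as the reference fluorophore.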

Test [8] can be described thus: qHTS assay to test for compound auto fluorescence at 535 nm (green) in HEK293 cell free culture (AID 720682). The essentials: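 Green-label autofluorescence (485 nm excitation, 535 nm emission) measured on compound added to cell-free culture medium (DMEM, 10% FBS). Output is expressed relative to fluorescein.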
Test [9] can be described thus: qHTS assay to test for compound auto fluorescence at 590 nm (red) in HepG2 cell free culture (AID 720684). The essentials: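 Compound was pinned into wells holding MEM with 10% FBS and no cells, and red fluorescence was read at Ex/Em 540/590 nm. Signal is expressed as auto fluorescence equivalency relative to Rose Bengal sodium.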
A short description of test [10]: qHTS assay to test for compound auto fluorescence at 460 nm (blue) in HepG2 cell free culture (AID 720685). In short, it runs like this:
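Compound (23 nL) or DMSO pinned into cell-free MEM with 10% FBS; blue fluorescence read at 405/460 nm excitation/emission, expressed as auto-fluorescence equivalency to triamterene.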

Test [11] can be described thus: qHTS assay to test for compound auto fluorescence at 535 nm (green) in HepG2 cell free culture (AID 720686).
A short description of test [12]: qHTS assay to test for compound auto fluorescence at 460 nm (blue) in HepG2 cells (AID 720687). In short, it runs like this:
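HepG2 cells in MEM with 10% FBS, attached overnight at 37 C, were exposed to compound or DMSO for 1 hr at 37 C, 5% CO2. Blue fluorescence was read at 405/460 nm, with triamterene as reference fluorophore.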

Test [13] can be described thus: qHTS assay for identifying genotoxic compounds that show differential cytotoxicity against isogenic chicken DT40 cell lines with known DNA damage response pathways - wild type cell line (AID 743012). Also: nearly all actives have a fitted effect of over 60% in size. Also: potency is read from the fitted curve at half-maximal effect. The essentials: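 Wild type DT40, 300 cells/well, ~0.5 h settle at 37 C/5% CO2; compounds in DMSO added by pintool; 40 h at 37 C/5% CO2; CellTiter-Glo, 30 min RT; luminescence.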

A short description of test [14]: qHTS assay to identify small molecule antagonists of the androgen receptor (AR) signaling pathway using the MDA cell line - cell viability counter screen (AID 743041; also: nearly all actives have a fitted effect of over 45% in size). The essentials:
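MDA-kb2 AR-luc cells (MMTV-luciferase, AR/GR responsive) treated with compounds plus R1881 agonist for 16 h at 37C. CellTiter-Fluor added at 15.5 h; fluorescence read after 30 min in the same wells.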

Test [15] in a line: qHTS assay to identify small molecule antagonists of the estrogen receptor alpha (ER-alpha) signaling pathway - cell viability counter screen (AID 743074; calls by dose curve;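 also: HEK293 cells carrying ER-alpha-UAS-bla reporter stimulated with 17beta-estradiol; nearly all actives have a fitted effect of over 45% in size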).
Test [16] can be described thus: qHTS assay to identify aromatase inhibitors - cell viability counter screen (AID 743084).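 Also: cells stimulated with testosterone during compound exposure; nearly all actives have a fitted effect of over 55% in size.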
Test [17] addresses Aryl hydrocarbon receptor (Homo sapiens) (UniProt P35869). The test can be described thus: qHTS assay to identify small molecule that activate the aryl hydrocarbon receptor (AhR) signaling pathway (AID 743085).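 Also: HG2L7.5c1 human HepG2 liver cells with stably integrated DRE-driven firefly reporter; series mostly up to about 70 µM; nearly all actives have a fitted effect of over 15% in size.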 The essentials: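 HepG2 cells stably carrying a 20-DRE firefly luciferase reporter (HG2L7.5c1) treated with compound for 24 hr at 37C. Luciferase read by ONE-Glo luminescence, with CellTiter-Fluor viability read first.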

The nature of test [18]: qHTS assay for identifying genotoxic compounds that show differential cytotoxicity against isogenic chicken DT40 cell lines with known DNA damage response pathways - Rad54/Ku70 mutant cell line (AID 743015). Also: nearly all actives have a fitted effect of over 60% in size.
A short description of test [19]: qHTS assay to identify small molecule antagonists of the androgen receptor (AR) signaling pathway - cell viability counter screen (AID 743033; also: nearly all actives have a fitted effect of over 45% in size).
In another test the target is Aromatase (Homo sapiens) (UniProt P11511). The test can be described thus: qHTS assay to identify aromatase inhibitors (AID 743083). Also: series mostly up to about 70 µM; nearly all actives have a fitted effect of over 55% in size.
Aromatase (Homo sapiens), sequence (P11511 whole entry, looked up): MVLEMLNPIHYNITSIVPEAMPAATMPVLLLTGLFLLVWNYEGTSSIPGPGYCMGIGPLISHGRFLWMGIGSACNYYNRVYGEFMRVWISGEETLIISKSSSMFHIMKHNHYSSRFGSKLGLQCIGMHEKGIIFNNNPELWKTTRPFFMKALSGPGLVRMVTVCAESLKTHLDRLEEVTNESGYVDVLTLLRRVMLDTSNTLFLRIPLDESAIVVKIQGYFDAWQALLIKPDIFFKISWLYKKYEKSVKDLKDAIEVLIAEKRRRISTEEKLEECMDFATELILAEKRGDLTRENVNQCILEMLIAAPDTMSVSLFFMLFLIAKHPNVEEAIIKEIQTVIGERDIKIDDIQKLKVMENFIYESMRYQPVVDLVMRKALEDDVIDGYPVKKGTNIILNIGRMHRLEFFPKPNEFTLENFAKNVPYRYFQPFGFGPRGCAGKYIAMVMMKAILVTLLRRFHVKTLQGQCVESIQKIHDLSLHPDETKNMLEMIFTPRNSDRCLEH

Inconclusive results are not listed. Activity calls are given as the source filed them. Unless noted, calls follow the shape of the dose curve; as a rule, active = well fitted curve in the direction sought with a large enough effect in the repeat runs; inconclusive = weak or mixed curves; inactive = no such curve, though single readings can be large; an effect the other way counts as inactive or inconclusive.

Aryl hydrocarbon receptor (Homo sapiens), sequence (P35869 whole entry, looked up): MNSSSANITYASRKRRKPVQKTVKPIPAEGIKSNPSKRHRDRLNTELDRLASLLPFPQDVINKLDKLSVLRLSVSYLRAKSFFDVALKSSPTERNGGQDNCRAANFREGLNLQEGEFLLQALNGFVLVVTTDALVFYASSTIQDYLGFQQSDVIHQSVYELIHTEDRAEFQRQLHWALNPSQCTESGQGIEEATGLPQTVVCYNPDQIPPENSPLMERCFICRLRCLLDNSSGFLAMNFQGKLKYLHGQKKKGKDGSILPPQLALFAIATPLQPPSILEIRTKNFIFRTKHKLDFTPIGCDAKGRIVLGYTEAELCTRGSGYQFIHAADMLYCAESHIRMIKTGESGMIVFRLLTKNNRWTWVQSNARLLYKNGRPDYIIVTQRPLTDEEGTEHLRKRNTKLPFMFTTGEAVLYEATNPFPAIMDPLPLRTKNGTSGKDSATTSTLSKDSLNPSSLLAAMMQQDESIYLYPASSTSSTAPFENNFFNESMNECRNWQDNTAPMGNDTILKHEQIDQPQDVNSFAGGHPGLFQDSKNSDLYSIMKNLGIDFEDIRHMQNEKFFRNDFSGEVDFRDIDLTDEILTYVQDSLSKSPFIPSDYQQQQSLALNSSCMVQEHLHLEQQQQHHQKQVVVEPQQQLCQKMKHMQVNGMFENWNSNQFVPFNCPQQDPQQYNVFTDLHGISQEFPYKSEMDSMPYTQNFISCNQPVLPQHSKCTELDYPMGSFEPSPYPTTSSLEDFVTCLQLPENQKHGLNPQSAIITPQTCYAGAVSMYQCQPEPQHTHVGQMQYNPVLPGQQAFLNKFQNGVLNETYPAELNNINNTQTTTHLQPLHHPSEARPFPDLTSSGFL

As to `C[C@@H]1[C@H]2Cc3ccc(O)cc3[C@]1(C)CCN2C`, the Potency result in [1], in test [2], in [3], in test [4], in test [5] and in test [7] was “inactive” throughout. Besides, the Potency result in test [8], in [10], in test [11], in test [12], in test [14] and in test [15] was “inactive” in each case. Also, the Potency result in test [16] and in test [17] was “inactive” throughout. For the same compound, the result in test [6] and in test [9] was inactive. Besides, the Potency in test [13] was 89.3 µM (active).
Turning to `C[C@@H]1[C@@H]2Cc3ccc(O)cc3[C@@]1(C)CCN2CC1CC1`, the Potency entry in test [1], in test [2], in [3], in test [4], in test [5] and in test [7] was “inactive” in each case. Moreover, the Potency result in test [8], in test [10], in test [11], in test [12], in test [13] and in [18] was “inactive” throughout. For the same compound, the Potency result (in [19]; in [14]; in test [15]; with Aromatase (Homo sapiens); in test [16]; in test [17]) was “inactive” each time. For the same compound, the result in [6] and in test [9] was inactive.
In the case of `CC(N)Cc1ccc2c(c1)OCO2` (stereo not given), the Potency result in [1], in test [2], in test [3], in [4], in test [5] and in test [7] was “inactive” each time. Further, the Potency result in test [8], in test [10], in [11], in [12], in [13] and in test [18] was “inactive” in each case. The Potency result (in test [19]; in test [14]; in [15]; in the test with Aromatase (Homo sapiens); in test [16]; in test [17]) was “inactive” in each case. Besides, the outcome in test [6] and in test [9] was inactive.
On to `COc1cc(C[C@H](C)N)c(OC)cc1C`, for which the Potency result in test [1], in [2], in test [3], in test [4], in test [7] and in test [8] was “inactive” throughout. Further, the Potency entry in [10], in [11], in [12], in test [18], in [19] and in test [15] was “inactive” throughout. In addition, the Potency result (with Aromatase (Homo sapiens); in test [16]) was “inactive” each time. Also, the result in [6] and in [9] was inactive.
Turning to `CC(=O)[C@@]1(O)CC[C@H]2[C@@H]3CCC4=CC(=O)CC[C@]4(C)C3(F)[C@@H](O)C[C@@]21C` (stereo not given in full), the Potency result in test [1], in test [2], in test [3], in test [4], in [5] and in test [7] was “inactive” throughout. Also, the Potency result in [8], in test [10], in [11], in test [12], in [13] and in test [18] was “inactive” in each case. In addition, the Potency entry (in test [19]; in [14]; in test [15]; in the test with Aromatase (Homo sapiens); in test [16]; in test [17]) was “inactive” throughout. The compound was called inactive in test [6] and in [9].
Consider `O=C1C[C@@H]2OCC=C3CN4CC[C@]56c7ccccc7N1[C@H]5[C@H]2[C@H]3C[C@H]46` (tested in a mixture with another compound), for which the Potency result in test [3], in test [4], in test [5], in test [7], in test [8] and in [10] was “inactive” each time. The Potency entry in test [11], in test [12], in [13], in test [18], in test [19] and in [14] was “inactive” each time. Moreover, the Potency result (in [15]; with Aromatase (Homo sapiens); in test [16]) was “inactive” in each case. For the same compound, the compound was called inactive in test [6] and in [9].
`C/C=C(\CC)C(=O)NC(N)=O`: the Potency entry in [1], in [2], in test [3], in test [4], in test [5] and in [7] was “inactive” in each case. In addition, the Potency entry in [8], in [10], in [11], in [12], in test [13] and in [18] was “inactive” throughout. Moreover, the Potency result (in [19]; in test [14]; in [15]; in the test with Aromatase (Homo sapiens); in test [16]; in [17]) was “inactive” in each case. Moreover, the outcome in [6] and in [9] was inactive.

The values are drawn from PubChem BioAssay (Tox21).
